Test results published in ChEMBL document CHEMBL1961873, “Compounds: GSK PKIS; Assays: Nanosyn kinase panel” (2012).

Assays:
[1] = biological target: Casein kinase I isoform gamma-2 (Homo sapiens) (UniProt P78368); conditions: at 1 µM
[2] = biological target: Casein kinase I isoform gamma-3 (Homo sapiens) (UniProt Q9Y6M4); conditions: at 0.1 µM
[3] = biological target: Casein kinase I isoform gamma-3 (Homo sapiens) (UniProt Q9Y6M4); conditions: at 1 µM
[4] = biological target: Cyclin-dependent kinase 1 (Homo sapiens) (UniProt P06493); conditions: at 0.1 µM
Chain of Cyclin-dependent kinase 1 (Homo sapiens) (P06493 whole entry, looked up): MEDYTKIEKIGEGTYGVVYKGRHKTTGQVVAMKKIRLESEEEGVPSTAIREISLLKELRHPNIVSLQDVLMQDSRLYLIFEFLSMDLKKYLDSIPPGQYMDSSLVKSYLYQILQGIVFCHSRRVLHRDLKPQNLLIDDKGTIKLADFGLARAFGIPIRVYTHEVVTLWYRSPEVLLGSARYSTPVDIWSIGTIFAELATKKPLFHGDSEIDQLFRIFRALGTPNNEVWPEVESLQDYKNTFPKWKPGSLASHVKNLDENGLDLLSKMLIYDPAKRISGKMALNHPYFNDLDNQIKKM

[5] = biological target: Cyclin-dependent kinase 1 (Homo sapiens) (UniProt P06493); conditions: at 1 µM
[6] = biological target: Cyclin-dependent kinase 2 (Homo sapiens) (UniProt P24941); conditions: at 0.1 µM
[7] = biological target: Cyclin-dependent kinase 2 (Homo sapiens) (UniProt P24941); conditions: at 1 µM
[8] = biological target: Cyclin-dependent kinase 2 (Homo sapiens) (UniProt P24941); conditions: at 0.1 µM; remark: listed apart in the source
[9] = biological target: Cyclin-dependent kinase 2 (Homo sapiens) (UniProt P24941); conditions: at 1 µM; remark: listed apart in the source
[10] = biological target: T1, CDK3/Cyclin E (Homo sapiens) (UniProt P24864+Q00526); conditions: at 0.1 µM
T1 sequence (P24864 whole entry, looked up): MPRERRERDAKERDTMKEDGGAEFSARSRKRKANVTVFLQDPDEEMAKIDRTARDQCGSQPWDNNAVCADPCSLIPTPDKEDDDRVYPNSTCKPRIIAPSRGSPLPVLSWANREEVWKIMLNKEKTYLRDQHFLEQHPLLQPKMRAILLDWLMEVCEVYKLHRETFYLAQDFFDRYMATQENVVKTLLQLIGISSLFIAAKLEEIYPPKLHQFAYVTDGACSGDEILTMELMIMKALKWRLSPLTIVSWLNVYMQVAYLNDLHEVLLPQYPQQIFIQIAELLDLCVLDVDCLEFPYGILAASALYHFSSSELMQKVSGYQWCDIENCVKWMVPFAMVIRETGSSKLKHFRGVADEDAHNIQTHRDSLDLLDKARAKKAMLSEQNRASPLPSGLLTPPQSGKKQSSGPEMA
T1 sequence (Q00526 whole entry, looked up): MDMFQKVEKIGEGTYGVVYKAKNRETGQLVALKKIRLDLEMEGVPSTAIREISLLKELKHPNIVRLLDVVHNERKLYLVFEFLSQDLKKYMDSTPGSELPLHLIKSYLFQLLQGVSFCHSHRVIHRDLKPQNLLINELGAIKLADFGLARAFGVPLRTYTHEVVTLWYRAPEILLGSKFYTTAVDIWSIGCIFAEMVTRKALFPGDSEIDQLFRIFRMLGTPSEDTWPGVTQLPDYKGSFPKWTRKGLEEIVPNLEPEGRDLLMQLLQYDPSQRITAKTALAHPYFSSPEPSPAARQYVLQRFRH

[11] = biological target: T1, CDK3/Cyclin E (Homo sapiens); conditions: at 1 µM
[12] = biological target: Cyclin-dependent kinase 4 (Homo sapiens) (UniProt P11802); conditions: at 0.1 µM
Chain of Cyclin-dependent kinase 4 (Homo sapiens) (P11802 whole entry): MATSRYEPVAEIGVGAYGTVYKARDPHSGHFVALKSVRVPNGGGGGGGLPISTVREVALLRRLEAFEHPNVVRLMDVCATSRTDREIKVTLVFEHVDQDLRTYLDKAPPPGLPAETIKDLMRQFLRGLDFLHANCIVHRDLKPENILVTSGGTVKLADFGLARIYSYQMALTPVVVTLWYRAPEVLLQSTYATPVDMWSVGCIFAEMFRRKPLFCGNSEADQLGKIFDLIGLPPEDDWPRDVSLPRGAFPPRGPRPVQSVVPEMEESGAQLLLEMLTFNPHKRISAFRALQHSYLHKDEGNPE

[13] = biological target: Cyclin-dependent kinase 4 (Homo sapiens) (UniProt P11802); conditions: at 1 µM
[14] = biological target: Cyclin-dependent kinase 5 (Homo sapiens) (UniProt Q00535); conditions: at 0.1 µM
Chain of Cyclin-dependent kinase 5 (Homo sapiens) (Q00535 whole entry, looked up): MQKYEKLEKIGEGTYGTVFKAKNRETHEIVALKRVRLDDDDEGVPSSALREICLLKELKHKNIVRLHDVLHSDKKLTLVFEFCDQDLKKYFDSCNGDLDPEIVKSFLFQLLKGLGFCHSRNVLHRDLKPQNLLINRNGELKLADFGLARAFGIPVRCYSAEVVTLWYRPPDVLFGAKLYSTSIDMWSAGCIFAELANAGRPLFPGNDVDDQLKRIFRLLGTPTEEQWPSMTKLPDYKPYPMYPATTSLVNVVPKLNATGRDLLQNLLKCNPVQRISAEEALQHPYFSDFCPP

[15] = biological target: Cyclin-dependent kinase 5 (Homo sapiens) (UniProt Q00535); conditions: at 1 µM
[16] = biological target: Cyclin-dependent kinase 6 (Homo sapiens) (UniProt Q00534); conditions: at 0.1 µM
Chain of Cyclin-dependent kinase 6 (Homo sapiens) (Q00534 whole entry): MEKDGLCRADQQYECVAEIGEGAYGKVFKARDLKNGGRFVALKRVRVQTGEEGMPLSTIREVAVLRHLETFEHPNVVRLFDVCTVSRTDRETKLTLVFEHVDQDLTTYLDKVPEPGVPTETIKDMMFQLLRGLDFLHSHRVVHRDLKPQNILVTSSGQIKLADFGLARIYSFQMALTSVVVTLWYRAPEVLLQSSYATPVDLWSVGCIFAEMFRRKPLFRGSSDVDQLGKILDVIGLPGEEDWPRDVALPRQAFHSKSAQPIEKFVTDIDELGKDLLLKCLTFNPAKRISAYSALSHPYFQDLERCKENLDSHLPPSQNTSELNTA

[17] = biological target: Cyclin-dependent kinase 6 (Homo sapiens) (UniProt Q00534); conditions: at 1 µM
[18] = biological target: Dual specificity protein kinase CLK2 (Homo sapiens) (UniProt P49760); conditions: at 0.1 µM
Chain of Dual specificity protein kinase CLK2 (Homo sapiens) (P49760 whole entry, looked up): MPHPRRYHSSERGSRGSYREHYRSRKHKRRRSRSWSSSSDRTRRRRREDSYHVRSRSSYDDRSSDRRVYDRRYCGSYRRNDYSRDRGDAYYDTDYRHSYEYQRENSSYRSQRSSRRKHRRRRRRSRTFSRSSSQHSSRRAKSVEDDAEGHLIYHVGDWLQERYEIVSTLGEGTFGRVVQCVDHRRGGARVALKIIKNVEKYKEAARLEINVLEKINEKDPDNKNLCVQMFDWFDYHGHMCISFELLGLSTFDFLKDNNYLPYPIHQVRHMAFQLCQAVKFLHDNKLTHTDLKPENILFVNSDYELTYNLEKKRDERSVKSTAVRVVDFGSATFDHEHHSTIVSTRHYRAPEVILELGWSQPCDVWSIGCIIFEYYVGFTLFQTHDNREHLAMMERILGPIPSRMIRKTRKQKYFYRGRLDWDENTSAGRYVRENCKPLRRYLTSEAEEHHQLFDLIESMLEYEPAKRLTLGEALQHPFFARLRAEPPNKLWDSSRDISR

[19] = biological target: Dual specificity protein kinase CLK2 (Homo sapiens) (UniProt P49760); conditions: at 1 µM
[20] = biological target: Dual specificity protein kinase CLK3 (Homo sapiens) (UniProt P49761); conditions: at 0.1 µM
Chain of Dual specificity protein kinase CLK3 (Homo sapiens) (P49761 whole entry, looked up): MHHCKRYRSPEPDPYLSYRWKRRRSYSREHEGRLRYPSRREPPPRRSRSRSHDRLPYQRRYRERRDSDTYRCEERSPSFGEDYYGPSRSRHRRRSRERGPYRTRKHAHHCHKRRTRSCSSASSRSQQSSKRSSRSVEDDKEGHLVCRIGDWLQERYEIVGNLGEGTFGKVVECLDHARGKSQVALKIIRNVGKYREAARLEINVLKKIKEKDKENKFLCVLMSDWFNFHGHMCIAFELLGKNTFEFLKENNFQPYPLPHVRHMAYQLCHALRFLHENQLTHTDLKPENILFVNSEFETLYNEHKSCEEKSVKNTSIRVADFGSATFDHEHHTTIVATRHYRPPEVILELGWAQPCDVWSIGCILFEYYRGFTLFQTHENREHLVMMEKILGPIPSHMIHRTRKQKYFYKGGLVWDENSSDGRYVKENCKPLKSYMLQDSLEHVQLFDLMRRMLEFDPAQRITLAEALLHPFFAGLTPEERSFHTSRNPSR

Chain of Casein kinase I isoform gamma-2 (Homo sapiens) (P78368 whole entry, looked up, canonical isoform): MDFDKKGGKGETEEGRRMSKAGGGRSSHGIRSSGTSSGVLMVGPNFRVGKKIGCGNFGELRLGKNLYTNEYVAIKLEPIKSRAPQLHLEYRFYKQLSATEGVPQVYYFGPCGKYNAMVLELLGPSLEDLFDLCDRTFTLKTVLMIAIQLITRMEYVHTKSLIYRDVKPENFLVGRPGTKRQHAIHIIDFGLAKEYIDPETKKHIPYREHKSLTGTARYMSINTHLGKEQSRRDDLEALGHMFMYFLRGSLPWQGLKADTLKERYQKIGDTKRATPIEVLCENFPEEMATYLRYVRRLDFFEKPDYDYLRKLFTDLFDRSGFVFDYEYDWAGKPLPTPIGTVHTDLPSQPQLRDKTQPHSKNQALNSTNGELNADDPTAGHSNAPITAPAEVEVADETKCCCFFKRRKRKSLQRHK
Chain of Casein kinase I isoform gamma-3 (Homo sapiens) (Q9Y6M4 whole entry, looked up, canonical isoform): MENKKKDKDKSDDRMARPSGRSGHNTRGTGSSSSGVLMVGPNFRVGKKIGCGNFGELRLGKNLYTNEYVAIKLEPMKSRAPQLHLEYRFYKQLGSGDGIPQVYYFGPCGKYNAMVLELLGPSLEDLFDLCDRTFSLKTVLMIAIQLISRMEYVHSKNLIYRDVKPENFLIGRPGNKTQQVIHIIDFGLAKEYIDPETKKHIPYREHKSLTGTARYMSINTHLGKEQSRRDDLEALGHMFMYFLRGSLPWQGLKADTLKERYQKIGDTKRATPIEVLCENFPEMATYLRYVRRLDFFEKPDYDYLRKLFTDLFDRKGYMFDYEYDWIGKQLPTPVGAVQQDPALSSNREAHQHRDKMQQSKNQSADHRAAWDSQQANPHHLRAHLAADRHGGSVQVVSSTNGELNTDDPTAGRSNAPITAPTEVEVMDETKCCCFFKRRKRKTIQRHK

SMILES | inhibition [1] | inhibition [2] | inhibition [3] | inhibition [4] | inhibition [5] | inhibition [6] | inhibition [7] | inhibition [8] | inhibition [9] | inhibition [10] | inhibition [11] | inhibition [12] | inhibition [13] | inhibition [14] | inhibition [15] | inhibition [16] | inhibition [17] | inhibition [18] | inhibition [19] | inhibition [20]
C#Cc1cccc(Nc2ncnc3ccc(OCCCCNCCS(C)(=O)=O)cc23)c1 | 1.61% | -0.3% | 0.33% | -2.94% | -2.94% | -1.15% | -0.68% | 0.97% | 1.11% | 3.19% | -3.02% | -1.23% | 0.97% | -2.73% | -2.83% | -4.26% | 0.21% | 1.01% | 1.36% | -1.3%
O=C1NC(=O)C(c2cccc(Cl)c2)=C1Nc1ccc(Cl)c(C(=O)O)c1 | 3.4% | 1.59% | 0.02% | 0.24% | 2.57% | 2% | 9.11% | 1.73% | 1.86% | 3.54% | -3.39% | 1.47% | 1.74% | -0.04% | 1.05% | -2.3% | 1.32% | 3.2% | 0.9% | 1.12%
Cc1ccc(NC(=O)c2ccoc2)cc1-c1ccc(C(=O)NCC2CC2)cc1 | 3.57% | 2.63% | 2.71% | 1.06% | 1.75% | -0.08% | 1.04% | 0.91% | 3.1% | -0.03% | -5.1% | 0.87% | 2.89% | 0.24% | 1.07% | -5.62% | 0.19% | 0.43% | -2.64% | 0.53%
CCS(=O)(=O)c1ccc(OC)c(Nc2ncc(-c3cccc(-c4ccccc4F)c3)o2)c1 | -0.35% | 0.39% | 0.12% | 0.67% | 2.37% | 1.76% | 7.78% | 0.27% | 3.78% | 0.64% | 1.22% | 0.53% | -0.45% | 0.5% | 3.33% | 0.01% | 1.94% | 5.83% | 36.9% | 2.7%
COc1cc(Nc2ncc3c(C)nc(-c4cccc(C(F)(F)F)c4)n3n2)cc(OC)c1OC | 3.91% | 2.45% | 4.96% | 0.7% | 6.83% | 3.13% | 20.8% | 6% | 28.8% | 2.35% | 7.51% | 1.78% | 3.89% | 1.13% | 9.6% | 3.14% | 7.16% | 3.78% | 21.9% | 1.23%
NC(=O)Cc1ccccc1Oc1nccc(-c2c(-c3ccc(F)cc3)ncn2C2CCNCC2)n1 | 10.5% | 3.98% | 8.65% | -0.31% | -0.43% | 1.15% | 2% | 1.82% | 2.1% | 2.95% | -1.4% | 0.31% | 0.75% | 0.66% | 0.67% | -4.52% | 0.67% | 1.69% | 2.11% | 1.44%
O=C1Nc2ccc(I)cc2C1=Cc1cc(Br)c(O)c(Br)c1 | 6.34% | 3.79% | 3.16% | 2.76% | 1.43% | 4.61% | 3.86% | 1.77% | 3.35% | -4.12% | -2.28% | 4.82% | 6.47% | 0.5% | 0.26% | -0.1% | 0.92% | 1.63% | 4.77% | -0.91%
CCc1nccc2c1nc(-c1nonc1N)n2CC | 3.36% | -0.55% | 1.97% | 1.84% | 2.9% | 2.75% | 4.67% | 1.55% | 3.62% | 1.31% | -0.63% | 1.93% | 2.76% | 1.21% | 2.65% | -8.01% | -0.61% | 1.1% | 2.67% | -0.31%
CCS(=O)(=O)c1ccc(OC)c(Nc2ncc(-c3ccccc3Cl)o2)c1 | 1.51% | -0.55% | 0.35% | 0.87% | 0.32% | 0.49% | 3.52% | -0.35% | 1.49% | -7.09% | -0.99% | -0.77% | -0.72% | 0.11% | 0.87% | 4.47% | 3.06% | 4.19% | 34.1% | 0.66%
Clc1ccc(CNc2nccc(-c3cnn4ncccc34)n2)cc1 | 12% | -0.98% | 12.9% | 7.01% | 36.3% | 4.06% | 17.6% | 4.31% | 21.5% | 3.02% | 17.3% | 3.89% | 20.1% | 7.08% | 36.9% | 13.8% | 11% | 7.28% | 43.6% | 1.27%
c1ccc(Oc2ccc(Nc3ncc(-c4ccccc4)o3)cc2)cc1 | 2.07% | -0.2% | 1.13% | 0.18% | 1.13% | 0.43% | 1.24% | 0.94% | 3.16% | 0.29% | -2.54% | 1.05% | 1.2% | 0.52% | 1.6% | 1.34% | 3.56% | -0.16% | -0.28% | 0.6%
COc1cc(N2CCN(C(C)C)CC2)ccc1Nc1nc(Nc2ccc(F)cc2C(=O)NC[C@@H](O)CO)c2cc[nH]c2n1 | 15.6% | 2.74% | 31.8% | -2.84% | -2.45% | -1.75% | 4.45% | 0.16% | 0.53% | 3.35% | -3.1% | -2.67% | -0.98% | -3.1% | -4.32% | -8.05% | -5.78% | 29.4% | 82.9% | -0.73%
CN(C)CCCNc1nccc(-c2c(-c3ccc(F)cc3)nn3cc(C(F)(F)F)ccc23)n1 | -1.02% | -3.53% | -1.67% | -1.9% | 1.74% | -2.76% | 3.18% | -2.39% | 1.3% | 0.59% | 1.62% | -2.82% | 1.54% | -1.32% | 1.69% | -1.2% | -0.54% | 1.26% | -0.07% | -2.82%
